Assay results: PubChem BioAssay AID651899 (Broad Institute, 2012)
Measured potencies and affinities stand elsewhere. Calls of active or inactive are those of the source. No rule for the calls is given here.

Experiment: HEK293 cell viability loss – plate reader, cherry-pick, cytotoxicity control, dose response (AID 651899);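 also: cells exposed to compound for 48 hours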
Details: series mostly up to 26 µM

SMILES	outcome
CC(=O)c1ccc(N2CCN(C(=O)c3ccc4c(c3)OCO4)CC2)cc1	inactive
COc1cc(/C=C/C(=O)Nc2cccnc2)cc(OC)c1OC	inactive
Cc1nc2nc(SCC(=O)N3CCOCC3)nn2c(C)c1Cc1c(F)cccc1Cl	inactive
C[C@@H]1CN([C@@H](C)CO)C(=O)Cc2cc(NC(=O)Cn3cnnn3)ccc2O[C@H]1CN(C)Cc1ccc2c(c1)OCO2	inactive
CCCOc1ccc2c3c(c(=O)oc2c1OCCC)CCC3	inactive
CCOC(=O)CNC(=O)c1sc2ncnc(N3CCc4ccccc4C3)c2c1C	inactive
Nn1c(SCCOc2ccccc2)nnc1-c1cccnc1	inactive
CC1=C(C#N)C(c2cccnc2)C2=C(CC(c3ccc(Cl)cc3)CC2=O)N1 (stereo unspecified)	inactive
Fc1ccc(-c2ccc3c(c2)C2CC3CCN2)cc1 (stereo unspecified)	inactive
O=C(Nc1cccnc1)c1ccc(N2CCCC2)c([N+](=O)[O-])c1	inactive
O=C(c1cccc(F)c1)N1CC[C@@H]2[C@@H](CO)Nc3ccc(-c4cccc(F)c4)cc3[C@@H]21	inactive
CNC(=O)C[C@H]1CC[C@@H]2[C@H](COC[C@@H](O)CN2C(=O)Nc2ccc(Cl)c(Cl)c2)O1	inactive
CN1c2ccc(-c3cccc(C#N)c3)cc2[C@H]2[C@H](CCN2C(=O)CC2CC2)[C@H]1CO	inactive
O=C(C[C@H]1C[C@H]2c3cc(NC(=O)c4cccnc4)ccc3O[C@H]2[C@H](CO)O1)NCc1ccccn1	inactive
Cc1ccc(Cc2c(C)nc3nc(SCC(=O)NCCCN4CCCCC4)nn3c2C)cc1	inactive
C=C(C)n1c(=O)n(Cc2ccccc2C)c2ccccc21	inactive
CCNC(=O)[C@H]1[C@H](CO)[C@H]2Cn3c(ccc(-c4ccccc4)c3=O)[C@H]2N1C(=O)Cc1cccnc1	inactive
Cc1nc2c(C(=O)N3CCN(c4ccccn4)CC3)cnn2c(C)c1Cc1cccc(Cl)c1	inactive

SMILES	outcome
COc1ccc(C(=O)Nc2ccc(Cn3ccnc3)cc2)cc1OC	inactive
Cc1nnc(N2CCC(C(=O)N3CCCCC3)CC2)c2nn(-c3ccc(Cl)cc3)c(C)c12	inactive
Cc1c(OC(C)C(=O)NCc2ccccn2)ccc2c3c(c(=O)oc12)CCC3 (stereo unspecified)	inactive
Clc1ccc(CSc2nnc(-c3cccnc3)o2)cc1	inactive
C[C@H](CO)N1C[C@H](C)[C@@H](CN(C)Cc2ccc3c(c2)OCO3)Oc2ccc(NC(=O)Cn3cnnn3)cc2CC1=O	inactive
O=C(COc1ccc2ccc(=O)oc2c1)Nc1cccnc1	inactive
Nc1cc(C(=O)O)ccc1Nc1ccccc1	inactive
COC(=O)c1c(C(=O)OC)c(-c2ccccc2)n2c1CS(=O)C2 (stereo unspecified)	inactive
COCC(=O)N1CC[C@@H]2[C@@H](CO)N(C)c3ccc(-c4ccc(F)cc4)cc3[C@@H]21	inactive
C/C=C/c1ccc2c(c1)O[C@@H](CN(C)C(=O)Cc1cccnc1)[C@H](C)CN([C@H](C)CO)S2(=O)=O	inactive
COc1cccc(NC(=O)N2C[C@H](O)COC[C@@H]3O[C@@H](CC(=O)N(C)C)CC[C@H]32)c1	inactive
COc1ccc(Nc2c(-c3ccc(OC)cc3)nc3cnccn23)cc1	inactive
O=C(Cc1ccccc1)N1CC[C@@H]2[C@H]1c1cc(Br)ccc1N[C@@H]2CO	inactive
C/C=C/c1ccc2c(c1)O[C@@H](CN(C)C(=O)Nc1ccc(OC)cc1)[C@@H](C)CN([C@@H](C)CO)S2(=O)=O	inactive
Cc1nc2nc(SCC(=O)N3CCOCC3)nn2c(C)c1Cc1ccccc1	inactive
CCN(CC)S(=O)(=O)c1ccc(NC(=O)c2ccc(Cl)nc2)cc1	inactive
CO[C@H]1CN(C)C(=O)c2ccc(NC(C)=O)cc2OC[C@@H](C)N(C(=O)c2ccc(F)cc2)C[C@H]1C	inactive
CC(=O)OCC(=O)[C@@]1(OC(C)=O)[C@@H](C)C[C@H]2[C@@H]3C[C@H](F)C4=CC(=O)C=C[C@]4(C)[C@@]3(F)[C@@H](O)C[C@@]21C	inactive
